High-throughput results deposited in PubChem by National Center for Advancing Translational Sciences (NCATS).
Hits are enriched below; roughly 7.5% of the tested compounds scored in any of these assays.
Rab9 prom act: activators of Rab9 promoter | Potency, µM (titrated, usually from 9.22 µM), inactives show top-dose activation, negative = inhibition, actives largely listed as activators | hit rate 2.8% among 320,000 | Huh7 Rab9 promoter-luciferase reporter, luminescence, 24 h; note: % of control where 0% means no effect; nearly all actives have a fitted effect of over 60% in size
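Steps: seed 1500 Huh7 Rab9-luc cells per well, rest 2 h at 37 °C; add compound in DMSO; incubate 24 h; add luciferase reagent, 10 min ambient; read luminescence.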
ELG1 genotox: inducers of genotoxicity in HEK293T ELG1-luciferase cells. Potency, µM (series often up to 46 µM), for inactives: top-dose activity change, positive = activation, actives largely listed as activators. AID 504466. HEK293T ELG1-luciferase reporter, luminescence, 16 h. hit rate 1.3% among 330,000; note: % of control where 0% means no effect; nearly all actives have a fitted effect of over 60% in size
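Step 1: seed 2,000 HEK293T ELG1-luciferase cells per well. Step 2: add compound or DMSO, incubate 16 hr at 37 °C. Step 3: ONE-Glo, 30 min at room temperature, read luminescence.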
NPC1 prom act: NPC1 promoter activation. Potency, µM (doses to about 9.22 µM), for the others: at the top dose activation, most hits filed as activators. hit rate 2.4% among 320,000. AID 485313. Huh7 NPC1 promoter luciferase reporter, 24 h; note: % of control where 0% means no effect; nearly all actives have a fitted effect of over 60% in size
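Quantitative HTS used a cell-based reporter: Huh7 cells stably bearing the NPC1 promoter upstream of luciferase were treated with compounds for 24 h, and promoter activation was read as luminescence.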
Luc counter: Kinase-Glo luciferase inhibition (counter-screen) | Kinase-Glo luciferase, ATP luminescence, 8 min | Potency, µM (highest dose often 38.3 µM), for inactives: at the highest dose activity change, negative = inhibition, hits mostly inhibitors | hit rate 0.28% among 200,000 | Q27757; note: % is set by controls: 0 for no effect and ±100 for the full control effect; nearly all actives have a fitted effect of over 60% in size
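Compounds were added to a substrate mix at pH 7.2 (50 mM imidazole, 10 uM ATP, within the enzyme's linear range), followed by Kinase-Glo detection reagent; luminescence was measured after 8 minutes at ambient temperature.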
SMN2 splice up: SMN2 splice variant enhancement; HEK293 SMN2-luciferase splicing reporter, luminescence, 30-36 h; Potency, µM (top dose mostly 46.1 µM), inactives show at the top dose activity change, positive = activation, usual class: activators; hit rate 2.8% among 210,000; note: % of control where 0% means no effect; nearly all actives have a fitted effect of over 55% in size
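qHTS luciferase splicing reporter: luminescence rises when SMN2 exon 7 is included in transfected HEK293 cells. Compound exposure lasted 30-36 h at 37C, with 4.5 mM final sodium butyrate as control, followed by a ONE-Glo read.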
FLuc counter: firefly luciferase modulation, counter-screen for miR-21 project | P08659 | purified FLuc, Km substrates, luminescence inhibition | Potency, µM (titrated, usually from 57.5 µM), for the others: at the highest dose activity change, negative = inhibition, usual class: inhibitors | hit rate 6.9% among 360,000;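 note: plate controls were vehicle for no effect and reference inhibitor for full effect; nearly all actives have a fitted effect of over 55% in size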
Target sequence (P08659 whole entry, looked up): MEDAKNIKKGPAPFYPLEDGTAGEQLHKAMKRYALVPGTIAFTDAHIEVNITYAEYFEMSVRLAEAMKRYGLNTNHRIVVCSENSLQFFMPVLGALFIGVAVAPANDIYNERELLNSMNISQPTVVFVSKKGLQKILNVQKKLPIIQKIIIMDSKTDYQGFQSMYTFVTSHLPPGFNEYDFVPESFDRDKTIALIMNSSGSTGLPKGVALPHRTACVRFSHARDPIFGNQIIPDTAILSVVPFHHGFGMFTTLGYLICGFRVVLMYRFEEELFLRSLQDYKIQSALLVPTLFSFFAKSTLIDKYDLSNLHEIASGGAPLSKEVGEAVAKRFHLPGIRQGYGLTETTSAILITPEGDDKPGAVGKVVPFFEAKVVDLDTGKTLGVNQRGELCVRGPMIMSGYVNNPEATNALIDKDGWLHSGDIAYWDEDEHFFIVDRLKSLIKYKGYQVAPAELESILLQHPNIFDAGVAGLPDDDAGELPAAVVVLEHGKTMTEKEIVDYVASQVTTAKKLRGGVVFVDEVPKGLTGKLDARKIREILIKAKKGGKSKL
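Purified P. pyralis luciferase, 10 nM final, with Km-level 10 uM D-luciferin and 10 uM ATP in 50 mM Tris acetate pH 7.5, 10 mM Mg acetate, 0.01% Tween-20, 0.05% BSA; 6-point qHTS titration about 60 µM downward; luminescence read.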
Starred values were filed as active, the others as inactive; ? = inconclusive; / = no result shown; [ ] = remark or other dose. Calls come from the whole dose curve; as a rule, active = well fitted curve in the direction sought with a large enough effect; inconclusive = small, poorly fitted or top-dose-only effect, or another doubt; inactive = no such curve, though single readings can be large; an effect the other way counts as inactive or inconclusive. Potency is the fitted concentration of half-maximal effect.

SMILES	Rab9 prom act	ELG1 genotox	NPC1 prom act	Luc counter	SMN2 splice up	FLuc counter
O=C(CNC(=O)c1ccccc1F)OCCOc1cccc(Cl)c1	-1%	1%	-7%	/	/	3%
CC(C)c1ccc2oc(-c3ccc(NC(=O)c4cccc(Br)c4)cc3)nc2c1	/	/	/	/	-14%	-12%
NC(=O)CSc1nc(-c2ccccc2Cl)ns1	3.2µM*	13%	?	-7%	?	?
COc1ccccc1-c1noc(CCC(=O)Nc2cc(C(F)(F)F)ccc2Cl)n1	8%	-16%	1%	-1%	-38%	19µM*
COc1ccc(C(=O)NNC(=O)C(Cc2ccc(O)cc2)NC(=O)c2ccccc2NC(=O)c2ccc(OC)cc2)cc1 (stereo not given)	-5%	0%	-1%	4%	/	?
COc1cccc(OC)c1C1=CC(=O)C[C@H](c2ccc3c(c2)OCO3)C1	-3%	-1%	-1%	/	/	0%
CC1=C(C(=O)Nc2ccc(CC(=O)NCc3ccccc3C)cc2)SCCO1	?	?	17%	/	/	2.4µM*
COc1ccc(CNc2ccc3c(c2)nc(C)n3C)cc1	1.4µM*	?	2.5µM*	-3%	11µM*	9.5µM*
O=c1cc(-c2ccccc2)c2ccc3c(c2o1)CN(Cc1cccc(Cl)c1)CO3	/	/	/	/	-5%	-11%
O=C(O)c1ccc(N/N=C/c2cc(Br)cs2)cc1	0.1µM*	?	0.089µM*	/	/	0.24µM*
COc1ccc(C(=O)COC(=O)c2cc(=O)c3ccccc3o2)cc1	/	0%	/	/	/	/
CCOC(=O)c1sc(NC(=O)CC2OC(=O)c3ccccc32)nc1C (stereo not given)	0%	2%	-3%	/	/	?
Cc1ccccc1NC(=O)/C=C/c1cccs1	4.5µM*	?	?	-23%	13µM*	?
COc1ccc(NC(=O)c2cccc(NC(=O)c3ccccc3)c2)cc1	?	4%	?	/	/	?
COc1ccc(CNC(=O)c2cnc3sc(N4CCCC4)nn3c2=O)cc1OC	/	/	/	/	/	-7%
O=C(c1cc(-c2cccc(O)c2)on1)N1CCCC1	?	7.3µM*	?	/	/	6µM*
COc1ccc(-c2csc(Nc3cccc(C)n3)n2)cc1C	1.6µM*	?	2.2µM*	/	/	3.4µM*
Cc1cc(NC(=O)c2ccc3c(c2)OCCO3)ccc1NC(=O)c1cc2ccccc2o1	17%	-13%	15%	3%	-32%	2.7µM*
CCOc1ccc(NC(=O)C/C(C)=N/NC(=O)COc2ccc(Br)cc2C)cc1	0%	2%	-2%	/	/	3%
CS(=O)(=O)c1ccc(Cl)c(NC(=O)COC(=O)CNC(=O)c2sc3ccccc3c2Cl)c1	-1%	-4%	0%	/	/	15µM*
Cc1cccc(-c2nsc(SCC(=O)N3CCCC3)n2)c1	1.4µM*	?	1.6µM*	-5%	14µM*	6µM*
Cc1ccc(Oc2c(C(N)=O)cc([N+](=O)[O-])cc2[N+](=O)[O-])cc1	-21%	-18%	-8%	3%	-98%	-17%
COc1ccc(CNC(=O)c2ccc3c(c2)N(Cc2cccc(Cl)c2)C(=O)c2ccccc2S3)c(OC)c1	/	/	/	/	/	-2%
COc1ccc(/C=C(/C(=O)c2cccs2)N2C=CC=CC2=C(C#N)C#N)cc1	1%	?	-11%	/	/	13µM*
CN1C(=O)/C(=C/c2ccc(C(=O)Nc3ccc(O)cc3C(=O)O)cc2)SC1=S	2%	0%	3%	/	/	21µM*
SMILES	Rab9 prom act	ELG1 genotox	NPC1 prom act	Luc counter	SMN2 splice up	FLuc counter
Cn1c2ccccc2c2nnc(NN)nc21	-6%	4%	3%	/	/	-11%
CN(C)c1ccc(/C=C/c2nc3ccccc3c(=O)[nH]2)cc1	0.089µM*	0.58µM*	0.11µM*	/	/	0.21µM*
C/C(=N/N1CCN(Cc2cccc3ccccc23)CC1)c1ccco1	-1%	-1%	11%	/	/	?
O=[N+]([O-])c1nn(-c2ccc3c(c2)OCCO3)n(O)c1=Nc1ccc(Cl)cc1	-8%	1%	-5%	-4%	-60%	?
CC(C)(C)n1ncc2c(=O)n(CC(=O)OCc3ccccc3)cnc21	1.4µM*	?	?	?	4%	0.085µM*
Cc1ccc(O)c(C2=NCCNC(C(F)(F)F)=C2)c1	-7%	-3%	-2%	-2%	-8%	5%
Cc1ccc2oc(-c3ccccc3)c(C(=O)O)c(=O)c2c1	?	?	3.5µM*	-3%	?	21µM*
O=C(COC(=O)C1CCC1)c1c[nH]c2ccccc12	2%	1%	-1%	/	/	11µM*
CCCc1ccc(OC(=O)c2cccs2)cc1	-2%	12%	2%	-1%	-5%	6µM*
O=C(NCCNC(=O)c1ccco1)c1ccc(F)cc1	8%	1%	0%	3%	-3%	-1%
CC1=NN(c2ccccc2)C(=O)/C1=C/c1ccc(Cl)cc1	0%	-6%	0%	/	/	?
COc1ccc(CNc2nc(-c3ccccc3OC)nc3ccccc23)c(OC)c1	/	/	/	0%	-43%	/
Cc1nc(CN2CCN(Cc3nc(C(c4ccccc4)c4ccccc4)no3)CC2)cs1	-1%	-4%	-3%	2%	/	0%
CCC(=O)Nc1nc2ccc3nc(C)sc3c2s1	4µM*	8.2µM*	?	3%	11µM*	?
COc1cc(NC(=O)CCCOc2cc(=O)n(C)c3ccccc23)cc(OC)c1OC	/	/	/	/	26%	-6%
CSc1ccccc1OCc1cc(C(=O)N(C)Cc2ccncn2)no1	2µM*	16µM*	2µM*	/	/	15µM*
